This passage reports Potency results from PubChem BioAssay (Tox21).

Inconclusive results are not listed. Calls of active or inactive are those of the source. Unless noted, the call rests on the fitted dose curve; in most records, active means well fitted curve in the direction sought with a large enough effect in the repeat runs; inconclusive means weak or mixed curves; inactive means no such curve, though single readings can be large; an effect the other way counts as inactive or inconclusive.

A short description of test [1]: qHTS assay to identify aromatase inhibitors - cell viability counter screen (AID 743084).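 Further: cells stimulated with testosterone during compound exposure; nearly all actives have a fitted effect of over 55% in size.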
Test [2] concerns the target Aryl hydrocarbon receptor (Homo sapiens) (UniProt P35869). The test can be described thus: qHTS assay to identify small molecule that activate the aryl hydrocarbon receptor (AhR) signaling pathway (AID 743085). Further: nearly all actives have a fitted effect of over 15% in size. Further: potency means the concentration at half of the fitted maximal effect.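 On activation: HG2L7.5c1 human HepG2 liver cells with stably integrated DRE-driven firefly reporter; series mostly up to about 70 µM.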 In short, it runs like this: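 HepG2 cells (HG2L7.5c1) stably carrying a firefly luciferase reporter driven by 20 dioxin responsive elements were exposed to compound for 24 h at 37C after a 5 h settling period; luminescence rise (ONE-Glo) indicated activation.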
(qHTS replaces the single test concentration by a dilution series.)

Test [3] can be described thus: qHTS assay to identify small molecule that activate the aryl hydrocarbon receptor (AhR) signaling pathway - cell viability counter screen (AID 743086).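 Further: HepG2 liver cells carrying the AhR DRE luciferase reporter; series mostly up to about 70 µM; nearly all actives have a fitted effect of over 45% in size.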 The method, boiled down:
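Cytotoxicity counter screen: CellTiter-Fluor signal (30 min, 37 C) in 4000 HepG2 cells/well carrying the DRE-luciferase reporter, following 24 h compound exposure at 37 C.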

Test [4] addresses Peroxisome proliferator-activated receptor gamma (Homo sapiens) (UniProt P37231). Put plainly: qHTS assay to identify small molecule agonists of the peroxisome proliferator-activated receptor gamma (PPARg) signaling pathway (AID 743094; active means well fitted activation curve with a large enough effect in the signal ratio in the repeat runs, not every such curve was filed as active; the % refers to the signal ratio). In short, it runs like this:
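Following 5 h plating at 37C, PPARg-bla HEK293H cells receive compound or DMSO for 17 h; fluorescence intensity is recorded after LiveBLAzer B/G loading for 1 h at room temperature.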

Test [5] has the same target. The test can be described thus: qHTS assay to identify small molecule antagonists of the peroxisome proliferator-activated receptor gamma (PPARg) signaling pathway (AID 743191; calls by dose curve; further: series mostly up to about 63 µM; nearly all actives have a fitted effect of over 30% in size). In short, it runs like this:
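Beta-lactamase reporter under UAS control in HEK293H PPARg-bla cells; compound treatment 17 h at 37C. Read-out: fluorescence intensity after 1 h room-temperature incubation with LiveBLAzer B/G FRET substrate.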

A short description of test [6]: qHTS assay to identify small molecule antagonists of the peroxisome proliferator-activated receptor gamma (PPARg) signaling pathway - cell viability counter screen (AID 743194). Further: nearly all actives have a fitted effect of over 55% in size. Particulars: Potency: co-treated with 50 nM rosiglitazone. The method, boiled down: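 Viability was measured as CellTiter-Glo luminescence in GeneBLAzer PPARg UAS-bla HEK293H cells. These cells had been exposed 17 h at 37 C to compounds together with rosiglitazone at 50 nM final, with the beta-lactamase readout taken in the same wells.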

Test [7] can be described thus: qHTS assay for small molecule agonists of the antioxidant response element (ARE) signaling pathway (AID 743202; active means well fitted activation curve with a large enough effect in the signal ratio in the repeat runs, not every such curve was filed as active; the % refers to the signal ratio). In short, it runs like this:
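Quantitative high-throughput format in HepG2 cells bearing an integrated ARE-beta-lactamase reporter. Compound exposure lasted 16 h at 37 C, and fluorescence was read 2 h after adding LiveBLAzer B/G substrate at room temperature.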

Test [8] in a line: qHTS assay for small molecule agonists of the antioxidant response element (ARE) signaling pathway - cell viability counter screen (AID 743203; calls by dose curve; further: nearly all actives have a fitted effect of over 55% in size). In short, it runs like this:
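Compounds in DMSO were pinned onto ARE-bla HepG2 cells plated 5 hrs earlier at 2,000 cells/well. Sixteen hours later at 37C/5% CO2, CellTiter-Glo was added and luminescence measured after 30 min at room temperature.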

Test [9] in a line: qHTS assay for small molecule activators of the heat shock response signaling pathway - cell viability counter screen (AID 743209). Further: nearly all actives have a fitted effect of over 50% in size. The method, boiled down: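 Counter screen for cytotoxicity in HeLa HSE-bla reporter cells. Treatment was 5 h at 37 C; viability was detected by luminescent ATP assay (CellTiter-Glo) in the same wells as the beta-lactamase read.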
Test [10] in a line: qHTS assay for small molecule activators of the heat shock response signaling pathway (AID 743210; active means well fitted activation curve with a large enough effect in the signal ratio in the repeat runs, with a control signal flat, not every such curve was filed as active; the % refers to the signal ratio;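 further: HeLa cells with beta-lactamase reporter driven by heat shock elements; series mostly up to about 63 µM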). The method, boiled down: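 HeLa HSE-bla cells, overnight plating; cpd in DMSO 5 h, 37 C; LiveBLAzer B/G FRET substrate 2.5 h RT; fluorescence intensity read.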

Sequence of Peroxisome proliferator-activated receptor gamma (Homo sapiens) (P37231 whole entry, looked up): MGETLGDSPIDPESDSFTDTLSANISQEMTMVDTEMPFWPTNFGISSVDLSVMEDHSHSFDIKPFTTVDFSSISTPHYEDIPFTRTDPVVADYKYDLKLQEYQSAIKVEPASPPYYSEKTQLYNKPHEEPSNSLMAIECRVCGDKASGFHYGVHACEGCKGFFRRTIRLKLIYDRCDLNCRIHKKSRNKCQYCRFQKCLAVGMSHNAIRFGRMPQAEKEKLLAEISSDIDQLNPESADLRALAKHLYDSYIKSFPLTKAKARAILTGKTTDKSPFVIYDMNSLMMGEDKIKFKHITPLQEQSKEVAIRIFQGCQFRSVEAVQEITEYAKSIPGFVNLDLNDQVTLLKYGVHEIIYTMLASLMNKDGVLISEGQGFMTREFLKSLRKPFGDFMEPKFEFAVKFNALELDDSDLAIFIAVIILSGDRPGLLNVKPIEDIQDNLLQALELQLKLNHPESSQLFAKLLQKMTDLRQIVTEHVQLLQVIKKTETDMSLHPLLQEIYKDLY
Sequence of Aryl hydrocarbon receptor (Homo sapiens) (P35869 whole entry, looked up): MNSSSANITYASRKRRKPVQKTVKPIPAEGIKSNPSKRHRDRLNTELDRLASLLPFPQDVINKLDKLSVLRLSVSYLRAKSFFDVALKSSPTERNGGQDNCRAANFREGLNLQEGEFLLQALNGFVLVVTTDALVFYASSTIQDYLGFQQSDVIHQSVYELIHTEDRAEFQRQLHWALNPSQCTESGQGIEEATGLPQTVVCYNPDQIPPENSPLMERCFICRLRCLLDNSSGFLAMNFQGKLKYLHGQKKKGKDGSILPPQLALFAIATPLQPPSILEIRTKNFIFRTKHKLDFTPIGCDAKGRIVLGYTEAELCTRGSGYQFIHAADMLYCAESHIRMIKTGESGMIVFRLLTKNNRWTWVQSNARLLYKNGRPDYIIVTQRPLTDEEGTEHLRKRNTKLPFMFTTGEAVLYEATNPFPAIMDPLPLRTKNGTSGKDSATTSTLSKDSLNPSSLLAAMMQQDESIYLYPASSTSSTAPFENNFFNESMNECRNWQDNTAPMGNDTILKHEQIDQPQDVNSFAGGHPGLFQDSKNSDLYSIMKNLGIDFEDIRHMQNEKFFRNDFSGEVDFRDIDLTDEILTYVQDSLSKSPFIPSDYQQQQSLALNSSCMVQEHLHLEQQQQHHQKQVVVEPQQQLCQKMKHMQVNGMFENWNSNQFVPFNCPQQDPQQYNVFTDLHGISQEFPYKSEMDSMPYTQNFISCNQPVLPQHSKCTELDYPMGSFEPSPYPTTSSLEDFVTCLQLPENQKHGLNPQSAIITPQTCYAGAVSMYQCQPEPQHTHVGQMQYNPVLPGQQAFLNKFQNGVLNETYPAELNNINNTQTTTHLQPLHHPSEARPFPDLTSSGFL

Turning to `Oc1cccc(Cl)c1`, the Potency entry in [1], in test [2], in test [3], in test [4], in test [5] and in [6] was “inactive” each time. The Potency entry in test [7], in test [8] and in test [9] was “inactive” in each case.
Take `CCCC[P+](CC)(CCCC)CCCC` (tested in a mixture with another compound): the Potency result in test [1], in [2], in test [3], in [4], in test [5] and in [6] was “inactive” in each case. Also, the Potency entry in test [7], in test [8], in test [9] and in test [10] was “inactive” throughout.
Regarding `CON(C)C(=O)Nc1ccc(Cl)cc1`, the Potency result in test [1], in [3], in [4], in test [5], in test [6] and in [7] was “inactive” each time. In addition, the Potency result in test [8] and in [9] was “inactive” each time. In test [2], the Potency was 27.3 µM (active).
With `CCOP(=O)(O)C(N)=O`, the Potency result in test [1], in [2], in test [3], in test [4], in test [5] and in test [6] was “inactive” in each case. The Potency result in test [7], in [8] and in [9] was “inactive” in each case.
For the molecule `CCC[N+](CCC)(CCC)CCC`, the Potency result in test [1], in [2], in test [3], in [4], in test [5] and in test [6] was “inactive” each time. For the same molecule, the Potency result in [7], in [8] and in test [9] was “inactive” throughout.
For `OCCCl`, the Potency result in test [1], in test [2], in [3], in test [4], in [5] and in test [6] was “inactive” each time. The Potency result in test [7], in test [8], in test [9] and in [10] was “inactive” each time.
Turning to `CCCC[N+]1(C)[C@@H]2CC(OC(=O)[C@H](CO)c3ccccc3)C[C@H]1[C@@H]1O[C@@H]12` (some centres undefined), the Potency entry in test [1], in test [2], in test [3], in test [4], in test [5] and in test [6] was “inactive” throughout. In addition, the Potency entry in [7], in test [8], in test [9] and in test [10] was “inactive” in each case.
For the molecule `Cc1ccc(N)c(C)c1`, the Potency entry in test [1], in [2], in test [3], in [4], in test [5] and in [6] was “inactive” in each case. Moreover, the Potency entry in test [7], in test [8] and in test [9] was “inactive” each time.
For the molecule `CCOC(=O)C1OC1(C)c1ccccc1` (centres undefined), the Potency entry in test [1], in test [2], in [3], in [4], in test [5] and in test [6] was “inactive” in each case. Further, the Potency entry in test [7], in test [8], in test [9] and in test [10] was “inactive” throughout.
For `CCC(C)(C)O`, the Potency entry in test [1], in [2], in [3], in [4], in [5] and in test [6] was “inactive” each time. Moreover, the Potency result in [7], in test [8], in [9] and in test [10] was “inactive” throughout.
In the case of `CN(C1CCCCC1)C1CCCCC1`, the Potency entry in test [1], in test [2], in [3], in test [4], in test [5] and in test [6] was “inactive” in each case. In addition, the Potency result in test [7], in [8] and in test [9] was “inactive” each time.
On to `CC(C)(C)NCC(O)c1ccccc1Cl` (centres undefined), for which the Potency result in [1], in [2], in [3], in test [4], in test [5] and in test [6] was “inactive” in each case. The Potency result in test [7], in test [8] and in test [9] was “inactive” each time.
For the molecule `O=S(=O)(c1ccccc1)c1ccccc1`, the Potency result in test [1], in [2], in test [3], in test [4], in test [5] and in [6] was “inactive” throughout. In addition, the Potency entry in [7], in test [8], in test [9] and in test [10] was “inactive” in each case.
`C[C@H]1O[C@H](OC2[C@@H](O)[C@@H](O)C(O)[C@H](O)[C@H]2O)[C@@H](N)C[C@@H]1N=C(N)C(=O)O` (some centres undefined): the Potency entry in test [1], in [2], in test [3], in test [4], in test [5] and in test [6] was “inactive” in each case. The Potency result in test [7], in test [8] and in [9] was “inactive” in each case.
Regarding `CCCC(C)(COC(N)=O)COC(=O)NC(C)C` (centres undefined), the Potency entry in test [1], in test [2], in test [3], in [4], in test [5] and in test [6] was “inactive” throughout. For the same molecule, the Potency result in test [7], in test [8], in test [9] and in [10] was “inactive” in each case.
For `O=C(O)C(Cl)(Cl)Br`, the Potency result in test [1], in test [2], in test [3], in [4], in test [5] and in test [6] was “inactive” in each case. The Potency result in [7], in [8], in test [9] and in test [10] was “inactive” in each case.
In the case of `C1CS1`, the Potency result in [1], in test [2], in [3], in test [4], in [5] and in test [6] was “inactive” in each case. Moreover, the Potency entry in test [7], in test [8] and in test [9] was “inactive” in each case.
With `Nc1cc(Cl)cc(C(=O)O)c1Cl`, the Potency result in test [1], in [2], in test [3], in test [4], in test [5] and in test [6] was “inactive” throughout. Further, the Potency entry in [7], in test [8], in test [9] and in test [10] was “inactive” in each case.
Regarding `FC(F)OC(F)(F)C(F)Cl` (centres undefined), the Potency result in test [1], in test [2], in test [3], in test [4], in test [5] and in [6] was “inactive” in each case. In addition, the Potency result in test [7], in test [8] and in test [9] was “inactive” in each case.
`O=C(O)c1cc(Cl)ccc1Cl`: the Potency result in test [1], in [2], in test [3], in [4], in test [5] and in test [6] was “inactive” each time. Moreover, the Potency entry in [7], in test [8], in test [9] and in test [10] was “inactive” throughout.
With `CC(C)C1(C)N=C(c2ncccc2C(=O)O)NC1=O` (centres undefined), the Potency result in test [1], in test [2], in [3], in test [4], in [5] and in test [6] was “inactive” in each case. Further, the Potency entry in test [7], in test [8], in test [9] and in test [10] was “inactive” in each case.
Consider `C[N+]1(CCF)[C@@H]2CC[C@H]1CC(OC(=O)C(O)(c1ccccc1)c1ccccc1)C2` (some centres undefined), for which the Potency entry in test [1], in test [2], in test [3], in test [4], in test [5] and in [6] was “inactive” throughout. The Potency entry in test [7], in [8], in test [9] and in test [10] was “inactive” each time.
As for `Cc1cnc(C2=NC(C)(C(C)C)C(=O)N2)c(C(=O)O)c1` (centres undefined), the Potency result in [1], in test [2], in test [3], in [4], in test [5] and in test [6] was “inactive” each time. Besides, the Potency result in [7], in test [8] and in test [9] was “inactive” in each case.
